Data: PubChem BioAssay (NCI)
The panel holds about 83,000 compounds, 20% with a hit somewhere; the sample as a whole holds those more often.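 Compound tested at a single concentration for 48 hours in 96-well plates; a percent growth value below 10 was scored as active.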 Activity calls are given as the source filed them.

Assays:
Assay in all cases: NCI-60 one-dose screen, 48 h (100 = growth as untreated, 0 = no growth, -100 = all killed)
Details in all cases: 10 µM unless noted
SR leukemia = tested on: SR leukemia
RPMI-8226 leukemia = tested on: RPMI-8226 leukemia
OVCAR-8 ovarian = tested on: OVCAR-8 ovarian
OVCAR-5 ovarian = tested on: OVCAR-5 ovarian
OVCAR-4 ovarian = tested on: OVCAR-4 ovarian
SK-OV-3 ovarian = tested on: SK-OV-3 ovarian
IGROV1 ovarian = tested on: IGROV1 ovarian
OVCAR-3 ovarian = tested on: OVCAR-3 ovarian
HS 578T breast = tested on: HS 578T breast
NCI/ADR-RES ovarian = tested on: NCI/ADR-RES ovarian
T-47D breast = tested on: T-47D breast
BT-549 breast = tested on: BT-549 breast
MDA-MB-435 melanoma = tested on: MDA-MB-435 melanoma
SW-620 colon = tested on: SW-620 colon
MCF7 breast = tested on: MCF7 breast
HCT-116 colon = tested on: HCT-116 colon
HCC-2998 colon = tested on: HCC-2998 colon
KM12 colon = tested on: KM12 colon

Measured: growth

COc1ccc(C(c2cc(OC)c(OC)c(OC)c2)N2CCCC2)cc1 (stereo not given)
inactive: SR leukemia 23.9% | RPMI-8226 leukemia 97.4% | OVCAR-8 ovarian 95.6% | OVCAR-5 ovarian 92.6% | OVCAR-4 ovarian 101% | SK-OV-3 ovarian 77.5% | IGROV1 ovarian 82.9% | OVCAR-3 ovarian 66.6% | HS 578T breast 80.4% | NCI/ADR-RES ovarian 69.4% | T-47D breast 89.8% | BT-549 breast 81.6% | SW-620 colon 47.8% | MCF7 breast 64.1% | HCT-116 colon 62.3% | HCC-2998 colon 89.1% | KM12 colon 43.9%
active: MDA-MB-435 melanoma -21.8%

CC(/C=C1\SC(=S)N(CC(=O)NC(Cc2c[nH]c3ccccc23)C(=O)O)C1=O)=C\c1ccccc1 (stereo not given)
inactive: SR leukemia 108% | RPMI-8226 leukemia 105% | OVCAR-8 ovarian 100% | OVCAR-5 ovarian 102% | OVCAR-4 ovarian 101% | SK-OV-3 ovarian 105% | IGROV1 ovarian 101% | OVCAR-3 ovarian 108% | HS 578T breast 103% | NCI/ADR-RES ovarian 103% | T-47D breast 106% | BT-549 breast 105% | MDA-MB-435 melanoma 104% | SW-620 colon 104% | MCF7 breast 94.8% | HCT-116 colon 112% | HCC-2998 colon 103% | KM12 colon 107%

O=C1/C=C/[C@@H](O)[C@@H]2C[C@@H](O)C[C@H]2/C=C/CCC[C@H](CCOCc2ccccc2)O1
active: SR leukemia -7.43% | OVCAR-8 ovarian 9.04% | OVCAR-5 ovarian 8.12% | OVCAR-3 ovarian -45.8% | NCI/ADR-RES ovarian 6.93% | BT-549 breast 7.15% | MDA-MB-435 melanoma 7.86% | SW-620 colon -23.8% | MCF7 breast -10.3% | HCT-116 colon -71.1% | HCC-2998 colon 3.47% | KM12 colon -60.5%
inactive: RPMI-8226 leukemia 11.5% | OVCAR-4 ovarian 25.8% | SK-OV-3 ovarian 31.3% | IGROV1 ovarian 15.1% | HS 578T breast 23.8% | T-47D breast 15.6%

Cc1ccc2nc(Cl)c(Cn3nnnc3SCc3ccccc3)cc2c1
inactive: SR leukemia 80% | RPMI-8226 leukemia 93.1% | OVCAR-8 ovarian 97.3% | OVCAR-5 ovarian 94.3% | OVCAR-4 ovarian 86.9% | SK-OV-3 ovarian 97.7% | IGROV1 ovarian 95.4% | OVCAR-3 ovarian 105% | HS 578T breast 83.1% | NCI/ADR-RES ovarian 86.1% | T-47D breast 84.6% | BT-549 breast 92.3% | MDA-MB-435 melanoma 103% | SW-620 colon 96.1% | MCF7 breast 87.9% | HCT-116 colon 89.5% | HCC-2998 colon 111% | KM12 colon 101%

Cc1ccccc1CNc1c2ccccc2nc2ccccc12
active: SR leukemia 2.71% | RPMI-8226 leukemia -8.88% | MCF7 breast 6.93% | HCT-116 colon 7.9%
inactive: OVCAR-8 ovarian 21% | OVCAR-5 ovarian 36.7% | OVCAR-4 ovarian 32.9% | SK-OV-3 ovarian 40.8% | IGROV1 ovarian 14.8% | OVCAR-3 ovarian 31.3% | HS 578T breast 35.7% | NCI/ADR-RES ovarian 24.9% | T-47D breast 24.6% | BT-549 breast 55.9% | MDA-MB-435 melanoma 23.9% | SW-620 colon 13.8% | HCC-2998 colon 16.2% | KM12 colon 16.9%

C=C1C(=O)O[C@H]2[C@H]1CC/C(COC(=O)c1cc3cc(F)ccc3[nH]1)=C\CC[C@@]1(C)O[C@@H]21
active: SR leukemia -5.71% | RPMI-8226 leukemia -33.3% | OVCAR-8 ovarian -42% | OVCAR-5 ovarian -74.2% | OVCAR-4 ovarian -68.2% | IGROV1 ovarian -72.1% | OVCAR-3 ovarian -85.5% | HS 578T breast -14.2% | NCI/ADR-RES ovarian -20.2% | T-47D breast -51.8% | BT-549 breast -82.9% | MDA-MB-435 melanoma -82% | SW-620 colon -69.2% | MCF7 breast -61.7% | HCT-116 colon -87.2% | HCC-2998 colon -83.4% | KM12 colon -48%
inactive: SK-OV-3 ovarian 26.7%

Cc1ccc(/C=C/C(=O)c2ccc(NC(=O)CSc3nc4c([nH]3)c(=O)n(C)c(=O)n4C)cc2)c(C)c1
inactive: SR leukemia 30.4% | RPMI-8226 leukemia 52.6% | OVCAR-8 ovarian 40.3% | OVCAR-5 ovarian 124% | OVCAR-4 ovarian 36.9% | SK-OV-3 ovarian 30.9% | IGROV1 ovarian 36.3% | OVCAR-3 ovarian 13.8% | HS 578T breast 27.4% | NCI/ADR-RES ovarian 82.7% | T-47D breast 37.2% | BT-549 breast 69.9% | MDA-MB-435 melanoma 60.7% | SW-620 colon 49% | MCF7 breast 39.8% | HCC-2998 colon 45.1% | KM12 colon 37.5%
active: HCT-116 colon 5.13%

COc1ccc(-c2ccc(-c3ccc(C(=N)N)cn3)s2)cc1
active: SR leukemia 3.22% | SW-620 colon 8.29% | HCT-116 colon -20.8%
inactive: RPMI-8226 leukemia 20.1% | OVCAR-8 ovarian 65.2% | OVCAR-5 ovarian 92.5% | OVCAR-4 ovarian 113% | SK-OV-3 ovarian 90.6% | IGROV1 ovarian 89% | OVCAR-3 ovarian 83.9% | HS 578T breast 97.4% | NCI/ADR-RES ovarian 101% | T-47D breast 74.3% | BT-549 breast 88.1% | MDA-MB-435 melanoma 97% | MCF7 breast 44.1% | HCC-2998 colon 81.3% | KM12 colon 61.6%

CC(=O)c1cc(-c2ccccc2N)n(-c2ccc3c(c2)OCO3)c1C
active: OVCAR-3 ovarian 5.55% | BT-549 breast 1.13% | MDA-MB-435 melanoma -43.6% | HCT-116 colon 6.22% | KM12 colon 5.16%
inactive: SR leukemia 14% | RPMI-8226 leukemia 19.8% | OVCAR-8 ovarian 18.7% | OVCAR-5 ovarian 30% | OVCAR-4 ovarian 48.3% | SK-OV-3 ovarian 33.7% | IGROV1 ovarian 22% | HS 578T breast 32.6% | NCI/ADR-RES ovarian 13.1% | T-47D breast 71% | SW-620 colon 29.2% | MCF7 breast 14.8% | HCC-2998 colon 15.8%

O=C(Nc1ccccc1O)c1ccccc1Nc1ccnc(C(F)(F)F)c1
inactive: SR leukemia 76% | RPMI-8226 leukemia 56.5% | OVCAR-8 ovarian 100% | OVCAR-5 ovarian 99.9% | OVCAR-4 ovarian 95.8% | SK-OV-3 ovarian 100% | IGROV1 ovarian 79.5% | OVCAR-3 ovarian 97.6% | HS 578T breast 96.4% | NCI/ADR-RES ovarian 90.7% | T-47D breast 88.4% | BT-549 breast 112% | MDA-MB-435 melanoma 115% | SW-620 colon 102% | MCF7 breast 83.4% | HCT-116 colon 84.2% | HCC-2998 colon 107% | KM12 colon 102%

COc1ccc(Nc2ncccc2NC(=O)c2cn(Cc3cccc(Oc4ccccc4)c3)nn2)cc1OC
active: MDA-MB-435 melanoma 4.74%
inactive: SR leukemia 34.9% | RPMI-8226 leukemia 73.2% | OVCAR-8 ovarian 90.8% | OVCAR-5 ovarian 111% | OVCAR-4 ovarian 68.2% | SK-OV-3 ovarian 93.5% | IGROV1 ovarian 89.5% | OVCAR-3 ovarian 73.3% | HS 578T breast 72.9% | NCI/ADR-RES ovarian 77% | T-47D breast 49.2% | BT-549 breast 73% | SW-620 colon 73% | MCF7 breast 48.5% | HCT-116 colon 80.7% | HCC-2998 colon 88.1% | KM12 colon 57.6%

COc1ccc(-c2cc(-c3ccc(OC)cc3)nc(NCCCNc3ccnc4cc(Cl)ccc34)n2)cc1
inactive: OVCAR-5 ovarian 105% | SK-OV-3 ovarian 76.8% | OVCAR-3 ovarian 91.7% | HS 578T breast 83.5% | NCI/ADR-RES ovarian 71.7% | T-47D breast 89.3% | BT-549 breast 81.2% | KM12 colon 44.8%
active: SR leukemia 5.81% | RPMI-8226 leukemia 7.42% | OVCAR-8 ovarian -51.3% | OVCAR-4 ovarian -16.5% | IGROV1 ovarian -62.6% | MDA-MB-435 melanoma -69.9% | SW-620 colon -39.7% | MCF7 breast -54.2% | HCT-116 colon -84.9% | HCC-2998 colon -56.4%

C[C@@H]1CC[C@@]2(OC1)O[C@H]1C[C@H]3[C@@H]4CC=C5C[C@@H](O[C@@H]6O[C@H](CO)[C@@H](O[C@@H]7O[C@@H](CO)[C@H](O)[C@H]7O)[C@H](O)[C@H]6O[C@@H]6O[C@@H](C)[C@H](O)[C@@H](O)[C@H]6O)CC[C@]5(C)[C@H]4CC[C@]3(C)[C@H]1[C@@H]2C
active: SR leukemia -58.5% | RPMI-8226 leukemia -60.1% | OVCAR-8 ovarian -91.2% | OVCAR-5 ovarian -87.7% | OVCAR-4 ovarian -90% | SK-OV-3 ovarian -36.4% | IGROV1 ovarian -84.2% | OVCAR-3 ovarian -90.2% | HS 578T breast -47.9% | NCI/ADR-RES ovarian -85.6% | T-47D breast -22.6% | BT-549 breast -59.4% | MDA-MB-435 melanoma -92.8% | SW-620 colon -86.4% | MCF7 breast -87.9% | HCT-116 colon -84% | HCC-2998 colon -75.9% | KM12 colon -90.6%

C#CC#CC#CC#CC#CC#CC#CC#CC[C@H]1OC[C@@H](COC(=O)O[C@@H](C(=O)O[C@H]2C[C@@]3(O)[C@@H](OC(=O)c4ccccc4)[C@@H]4[C@]5(OC(C)=O)CO[C@@H]5C[C@H](O)[C@@]4(C)C(=O)[C@H](OC(C)=O)C(=C2C)C3(C)C)[C@@H](NC(=O)c2ccccc2)c2ccccc2)O1
inactive: SR leukemia 25.9% | RPMI-8226 leukemia 26% | OVCAR-8 ovarian 59.7% | OVCAR-5 ovarian 47% | OVCAR-4 ovarian 68.3% | SK-OV-3 ovarian 61.7% | IGROV1 ovarian 49.2% | OVCAR-3 ovarian 22.6% | HS 578T breast 44.3% | NCI/ADR-RES ovarian 108% | T-47D breast 53.4% | BT-549 breast 53.2% | SW-620 colon 42.4% | MCF7 breast 33.7% | HCT-116 colon 18% | HCC-2998 colon 48.3% | KM12 colon 16.7%
active: MDA-MB-435 melanoma -47.8%

C=C1C(=O)O[C@H]2[C@H]1CC/C(COC(=O)NCc1ccc(Cn3c(=O)sn(-c4ccc(OC)cc4)c3=O)cc1)=C\CC[C@@]1(C)O[C@@H]21
inactive: SR leukemia 27.3% | OVCAR-8 ovarian 75.8% | OVCAR-5 ovarian 83.6% | OVCAR-4 ovarian 35.7% | SK-OV-3 ovarian 105% | IGROV1 ovarian 46.7% | HS 578T breast 90.7% | NCI/ADR-RES ovarian 95.8% | T-47D breast 18.5% | BT-549 breast 73.1% | MDA-MB-435 melanoma 67.1% | MCF7 breast 20.3% | HCC-2998 colon 97.5% | KM12 colon 95.3%
active: RPMI-8226 leukemia -3.82% | OVCAR-3 ovarian -27.1% | SW-620 colon -59.8% | HCT-116 colon 5.31%
